In assay [1] the test system is TRPC4 beta (transient receptor potential cation channel C4), mouse. The assay can be described thus: activators of mouse TRPC4 channel, confirmation, cell-based, Fluo4 calcium, HEK293 TRPC4beta/mu-opioid, duplicates, 10 µM (AID 2426;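 active = fluorescence ratio normalized to control raised more than 50% in primary screen plus both repeat runs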;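 for activation: percent rise of integrated ratio over buffer wells lacking compound which define 0%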). The settings on record: Fluo4 calcium fluorescence, at 10 µM; active compounds read high.
Assay [2] deals with transient receptor potential cation channel C4 beta (TRPC4), mouse. The experiment in a line: activators of mouse TRPC4 channel, confirmation, cell-based, second round, Fluo4, HEK293 TRPC4beta/mu-opioid, 1 µM (AID 2461;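 active = primary screen active and over 50% activation in each of two duplicate runs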;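 for activation: 0% = wells without test compound as baseline of integrated fluorescence ratio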). The settings on record: Fluo4 calcium fluorescence, at 1 µM; active compounds read high.
Assay [3] relates to TRPC4 (transient receptor potential cation channel C4 beta), mouse. The assay can be described thus: positive allosteric modulators of mouse TRPC4, confirmation, cell-based, second round, Fluo-4, HEK293 TRPC4beta/mu-opioid, 1 µM (AID 2554;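 active = primary screen hit whose fluorescence ratio, in both repeats, exceeds the weak agonist control mean by 3 SD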). The note with it: DAMGO EC20, Fluo-4 calcium flux, at 1 µM; active compounds read high. Background: A change in cytosolic calcium serves as a functional read-out for many receptors and channels.

Assay [4] relates to TRPC4 beta (transient receptor potential cation channel C4), mouse. The experiment in a line: positive allosteric modulators of mouse TRPC4, confirmation, cell-based, Fluo-4, HEK293 TRPC4beta/mu-opioid (AID 2555;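 active = primary screen hit whose calcium fluorescence ratio, in both repeats, exceeds the weak agonist control mean by 3 SD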). The note with it: DAMGO EC20, Fluo-4 calcium flux, at 10 µM; active compounds read high.
Assay [5] concerns the target Short transient receptor potential channel 4 (Mus musculus) (UniProt Q9QUQ5). The experiment in a line: inhibitors of mouse TRPC4 channel, confirmation, cell-based, Fluo4, HEK293 TRPC4beta/mu-opioid (AID 2636;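 active = calcium signal cut by more than 3 SD below the full-agonist control yet still positive, in both repeats and the earlier primary screen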). The settings on record: DAMGO, Fluo4 calcium flux, at 10 µM; active compounds read high.
For assay [6] the target is unchanged. The experiment in a line: inhibitors of mouse TRPC4 channel, confirmation, cell-based, second round, Fluo4, HEK293 TRPC4beta/mu-opioid, 1 µM (AID 2637). The note with it: Fluo4 calcium flux, DAMGO, at 1 µM; active compounds read high.
Assay [7] shares this target. The assay can be described thus: TRPC4 positive allosteric modulators, dose response, cell-based, HEK293 TRPC4/mu-opioid, Fluo-4 calcium, EC20 DAMGO (AID 434941;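 active = earlier screen potentiator hit that boosts the TRPC4 ion channel at some dose, with a dose response; inactive = no potentiation, no dose response, or not a prior hit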;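 note: calcium entry triggered by an EC20 dose of DAMGO at the co-expressed mu-opioid receptor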).
For assay [8] the target is unchanged. The experiment in a line: mouse TRPC4 channel inhibitors, dose response, cell-based, HEK293 TRPC4/mu-opioid, Fluo-4 calcium (AID 434942;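 active = primary screen inhibitor hit that blocks the TRPC4 channel at some tested dose, yielding a dose curve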).
Assay [9] addresses Short transient receptor potential channel 6 (Mus musculus) (UniProt Q61143). The experiment in a line: inhibition of mouse TRPC6 channel, confirmation, selectivity assay for TRPC4 inhibitor project, cell-based, HEK293, membrane potential dye, duplicate (AID 434948;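 active = active in primary screen and both duplicates, each dropping signal beyond three positive-control SD with fluorescence still positive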). The settings on record: HEK293 TRPC6, membrane potential dye fluorescence, at 10 µM, stimulated with maximal-effect acetylcholine; active compounds read high.

The target is the same in assay [10]. The experiment in a line: activation of mouse TRPC6 channel, confirmation, selectivity assay for TRPC4 activator project, cell-based, HEK293, membrane potential dye, duplicate (AID 434950;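 active = membrane potential signal rise above negative control mean plus 3 SD in both duplicates, also active in the earlier TRPC4 screen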;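 for activation: 0% = buffer only wells and 100% = acetylcholine maximal-effect wells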). The note with it: HEK293 TRPC6, membrane potential fluorescence, at 10 µM; active compounds read high.
For assay [11] the target is unchanged. The assay can be described thus: TRPC6 potentiation by TRPC4 potentiator hits, confirmation, selectivity assay for TRPC4 potentiator project, HEK293 cells, membrane potential dye, duplicate (AID 434952;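 active = compound raising the membrane signal above positive-control mean plus 3 SD in both repeats, and a primary screen hit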). The settings on record: HEK293 TRPC6, membrane potential dye fluorescence, at 10 µM, maximal acetylcholine added after compound; active compounds read high.
Assay [12] has as its target Short transient receptor potential channel 4 (Mus musculus) (UniProt Q9QUQ5). The experiment in a line: calcium flux activators in TRPC4/5HT1a cells, counter-screen for TRPC4 activator project, cell-based, second counter screen, HEK293 TRPC4/5HT1a, Fluo-4 (AID 434977;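 active = calcium signal rise above buffer-control mean plus 5 SD in both duplicates, and also a hit in the primary screen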;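 for activation: plate controls were assay buffer for no effect and maximal serotonin response for full effect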). The note with it: Fluo-4 calcium flux, at 10 µM; active compounds read high.
The nature of assay [13]: calcium flux inhibitors in TRPC4/5HT1a cells, confirmation, counter-screen for TRPC4 inhibitor project, cell-based, second counter screen, HEK293 TRPC4/5HT1a, Fluo-4 (AID 434978;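 active = primary screen active whose calcium signal fell more than 3 SD beyond the full-serotonin control mean in both duplicate plates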;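 note: serotonin given first at submaximal then at maximal dose after compound preincubation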). The settings on record: Fluo-4 calcium flux, at 10 µM, serotonin added to trigger calcium flux; active compounds read high.
The test system of assay [14] is TRPC4 (mouse), co-expressed with 5HT1a in HEK293. The assay can be described thus: calcium flux potentiators in TRPC4/5HT1a cells, confirmation, counter-screen for TRPC4 potentiator project, cell-based, second counter screen, HEK293 TRPC4/5HT1a, Fluo-4 (AID 434979;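 active = signal rise over 3 SD above mean of control wells given weak agonist, in both repeats and first screen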). The note with it: Fluo-4 calcium flux, at 10 µM, serotonin added at its EC20 dose; active compounds read high.

The nature of assay [15]: calcium flux activation in mu-opioid HEK293 cells, confirmation, counter-screen for TRPC4 activator project, cell-based, HEK293 mu-opioid receptor line (AID 449723;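 active = hit in primary screen, with calcium signal over 5 SD above buffer well mean in both duplicates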;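 note: counter screen cells carry the mu-opioid receptor alone and lack TRPC4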). The note with it: Fluo-4 calcium fluorescence, at 10 µM; active compounds read high.
The nature of assay [16]: calcium flux enhancement in mu-opioid HEK293 cells, confirmation, counter-screen for TRPC4 allosteric potentiator project, cell-based, HEK293 mu-opioid receptor line (AID 449724;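 active = calcium signal rise more than 3 SD above the low-dose agonist control mean, in both duplicate plates and the primary screen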;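 note: HEK293 cells carrying mu-opioid receptor only with no TRPC4 channel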). The settings on record: Fluo-4 calcium flux, at 10 µM, compound added before EC20 DAMGO stimulus; active compounds read high.

Molecules are shown by their SMILES. For part of these data: Entries with a potency or affinity are not part of this list. Active and inactive are the calls of the source.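 Rule for the calls, unless noted: active = calcium signal ratio cut to more than 3 SD under the fully stimulated control mean yet still positive, in both repeats and the primary screen; inactive = the rest.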

Chain of Short transient receptor potential channel 6 (Mus musculus) (Q61143 whole entry, looked up): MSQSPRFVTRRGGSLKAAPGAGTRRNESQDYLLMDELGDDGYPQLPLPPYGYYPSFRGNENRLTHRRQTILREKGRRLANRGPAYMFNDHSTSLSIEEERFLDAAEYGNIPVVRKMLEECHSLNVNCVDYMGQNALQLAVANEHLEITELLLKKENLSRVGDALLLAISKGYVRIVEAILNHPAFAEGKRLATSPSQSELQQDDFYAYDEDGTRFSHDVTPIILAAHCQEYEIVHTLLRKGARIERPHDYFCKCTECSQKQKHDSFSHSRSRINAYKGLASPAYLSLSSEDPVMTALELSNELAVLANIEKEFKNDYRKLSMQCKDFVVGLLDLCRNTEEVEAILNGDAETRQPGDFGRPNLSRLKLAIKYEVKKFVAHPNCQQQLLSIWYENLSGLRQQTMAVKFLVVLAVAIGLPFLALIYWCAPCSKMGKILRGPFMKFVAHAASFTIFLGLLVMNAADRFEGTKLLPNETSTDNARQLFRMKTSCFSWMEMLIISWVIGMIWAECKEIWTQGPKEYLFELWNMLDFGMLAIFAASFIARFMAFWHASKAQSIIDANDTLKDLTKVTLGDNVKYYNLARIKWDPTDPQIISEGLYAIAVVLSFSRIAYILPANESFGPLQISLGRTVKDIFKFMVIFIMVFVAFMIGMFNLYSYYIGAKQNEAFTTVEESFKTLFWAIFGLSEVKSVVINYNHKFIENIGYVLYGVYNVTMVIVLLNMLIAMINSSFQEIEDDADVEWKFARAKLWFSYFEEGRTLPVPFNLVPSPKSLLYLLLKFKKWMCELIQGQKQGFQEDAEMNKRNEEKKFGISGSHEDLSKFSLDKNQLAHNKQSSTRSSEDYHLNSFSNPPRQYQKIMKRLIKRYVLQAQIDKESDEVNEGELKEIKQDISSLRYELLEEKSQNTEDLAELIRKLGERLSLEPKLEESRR
Chain of Short transient receptor potential channel 4 (Mus musculus) (Q9QUQ5 whole entry, looked up): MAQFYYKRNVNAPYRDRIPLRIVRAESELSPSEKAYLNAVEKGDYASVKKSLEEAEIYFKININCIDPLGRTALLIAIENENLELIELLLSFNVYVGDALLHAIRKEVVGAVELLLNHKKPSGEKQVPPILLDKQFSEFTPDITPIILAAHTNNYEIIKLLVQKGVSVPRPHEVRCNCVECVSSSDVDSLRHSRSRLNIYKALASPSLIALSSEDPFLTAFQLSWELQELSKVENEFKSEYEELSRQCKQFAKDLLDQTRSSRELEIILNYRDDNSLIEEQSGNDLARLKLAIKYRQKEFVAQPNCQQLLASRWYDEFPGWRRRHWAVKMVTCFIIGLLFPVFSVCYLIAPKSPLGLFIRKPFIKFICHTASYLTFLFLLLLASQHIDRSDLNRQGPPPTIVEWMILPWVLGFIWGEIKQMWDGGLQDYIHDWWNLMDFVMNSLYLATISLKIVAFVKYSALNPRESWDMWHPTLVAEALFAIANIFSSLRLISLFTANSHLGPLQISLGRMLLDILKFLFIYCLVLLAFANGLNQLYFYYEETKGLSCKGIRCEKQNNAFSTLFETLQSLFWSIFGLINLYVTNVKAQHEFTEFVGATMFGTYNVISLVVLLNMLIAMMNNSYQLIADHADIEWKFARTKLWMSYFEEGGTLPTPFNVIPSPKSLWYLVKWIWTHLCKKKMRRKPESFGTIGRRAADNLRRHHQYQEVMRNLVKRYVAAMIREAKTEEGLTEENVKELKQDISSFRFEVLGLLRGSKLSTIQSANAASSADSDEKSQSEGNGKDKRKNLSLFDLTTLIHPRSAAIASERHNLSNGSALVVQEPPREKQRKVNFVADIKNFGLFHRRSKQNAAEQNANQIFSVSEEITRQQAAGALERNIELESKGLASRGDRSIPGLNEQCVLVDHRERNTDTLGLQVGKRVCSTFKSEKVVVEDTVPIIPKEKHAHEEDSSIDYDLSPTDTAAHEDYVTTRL

As for `Cc1ccc(C)c(CN2CCC(CNC(=O)CCc3nnc4ccc(N5CCCCC5)nn34)CC2)c1`, the activation is 157% (active) in [1] and 92% (active) in assay [2]. Also, the outcome in [3], in [4], in assay [5], in [6], in [7] and in [8] was inactive. Also, the result in assay [9], in assay [10], in assay [11], in assay [12], in assay [13] and in [14] was inactive. The result in assay [15] and in assay [16] was inactive.
Take `Cc1ccccc1NC(=S)NCCc1ccccn1`: the results for the activation in assay [1] and in assay [12] were 143% (active) and 56.5% (active), respectively. In addition, the outcome in assay [2], in [3], in assay [4], in assay [5], in [6] and in assay [7] was inactive. For the same molecule, the result in assay [8], in assay [9], in [10], in assay [11], in assay [13] and in [14] was inactive. The outcome in assay [15] and in assay [16] was inactive.
On to `CCn1c(=O)cc(OCC(=O)NCCCN2CC(C)CC(C)C2)c2ccccc21` (stereo not given), for which the activation in [1] was 80% (active); in assay [2] it was 73% (active); in assay [12], 17.3% (active). The outcome in assay [3], in assay [4], in [5], in assay [6], in assay [7] and in [8] was inactive. In addition, the result in [9], in assay [10], in [11], in [13], in assay [14] and in assay [15] was inactive. The result in assay [16] was inactive.
For the molecule `CN(CCc1nc2ccc(Cl)cc2[nH]1)Cc1nc(CC2CC2)no1`, the results for the activation in assay [1] and in assay [12] were 115% (active) and 23.4% (active), respectively. Moreover, the outcome in assay [2], in assay [3], in assay [4], in [5], in assay [6] and in [7] was inactive. The result in assay [8], in assay [9], in assay [10], in [11], in assay [13] and in assay [14] was inactive. The result in assay [15] and in [16] was inactive.
As to `CCCCN(CC)CCCNC(=O)Cn1nc(Cc2ccncc2)c2ccccc2c1=O`, the activation in assay [1] was 162% (active); in [2], 120% (active); in assay [10], 31.5% (active); in [12], 53.7% (active). Also, the outcome in assay [3], in assay [4], in [5], in assay [6], in [7] and in assay [8] was inactive. Moreover, the call in assay [9], in [11], in assay [13], in assay [14], in assay [15] and in assay [16] was inactive.
Turning to `CN(C)C(CNC(=S)Nc1cccc(Cl)c1)c1cccnc1` (stereo not given), the activation in [1] was 77% (active); in assay [2] it was 110% (active). Besides, the outcome in [3], in assay [4], in assay [5], in [6], in assay [7] and in [8] was inactive. The molecule was classed as inactive in assay [9], in assay [10], in assay [11], in assay [12], in assay [13] and in [14]. The outcome in assay [15] and in assay [16] was inactive.
As to `Cc1c(CN2CCC(n3nccc3NC(=O)C3CC3)CC2)[nH]c2ccccc12`, the activation in assay [1] is 138% (active); in assay [10], 26% (active). Further, the outcome in [2], in assay [3], in assay [4], in [5], in [6] and in [7] was inactive. The result in [8], in assay [9], in [11], in assay [12], in assay [13] and in assay [14] was inactive. Also, the result in [15] and in assay [16] was inactive.
Take `CCOC(=O)c1oc2ccc(OC)cc2c1NC(=O)CN1CCN(C)CC1`: the outcome in [1], in assay [2], in assay [3], in assay [4], in assay [5] and in assay [6] was inactive. The outcome in assay [7], in assay [8], in assay [9], in assay [11], in [13] and in [14] was inactive. Besides, the outcome in assay [15] and in assay [16] was inactive. The activation was 32% (active) in assay [10] and 12.8% (active) in assay [12].
As for `Cc1cc(-c2nn(-c3ccccc3F)cc2CNCCc2cnc[nH]2)c(C)s1`, the activation in assay [1] is 89% (active); in [2], 87% (active); in assay [12], 39.8% (active). The outcome in [3], in assay [4], in assay [5], in assay [6], in [7] and in [8] was inactive. For the same molecule, the call in [9], in [10], in [11], in assay [13], in assay [14] and in assay [15] was inactive. Further, in assay [16], the result was inactive.
Turning to `CCOC(=O)C1(CCOc2ccccc2)CCN(Cc2cnc(C)s2)CC1`, the activation in assay [1] is 66% (active); in assay [10] it was 59.5% (active); in assay [12], 5.79% (active). Besides, the outcome in assay [2], in [3], in assay [4], in assay [5], in assay [6] and in assay [7] was inactive. For the same molecule, the outcome in assay [8], in [9], in assay [11], in assay [13], in assay [14] and in assay [15] was inactive. Further, in assay [16], the result was inactive.
As to `CN(CCOc1ccc(Cl)cc1)CC(O)c1ccccc1` (stereo not given), the results for the activation in [1], in assay [10] and in [12] were 76% (active), 52.5% (active) and 13.9% (active), respectively. For the same molecule, the outcome in [2], in [3], in assay [4], in assay [5], in assay [6] and in assay [7] was inactive. The outcome in [8], in [9], in assay [11], in assay [13], in [14] and in assay [15] was inactive. Moreover, in [16], the result was inactive.
`Cc1ccc(-n2cc(CNCC3CC(=O)N(C4CC4)C3)c(-c3cccc(C)c3)n2)cc1` (stereo not given): the activation in assay [1] is 165% (active); in assay [10] it was 52.5% (active). The outcome in [2], in assay [3], in assay [4], in assay [5], in [6] and in assay [7] was inactive. Also, the result in assay [8], in assay [9], in assay [11], in assay [12], in [13] and in [14] was inactive. For the same molecule, the outcome in [15] and in [16] was inactive.
`CC(NCCC1(Cc2ccccc2Cl)CCOC(C)(C)C1)c1cccs1` (stereo not given): in [1], the activation was 89% (active). Besides, the result in assay [2], in assay [3], in [4], in assay [5], in assay [6] and in [7] was inactive. Further, the result in assay [8], in assay [9], in assay [10], in [11], in assay [12] and in assay [13] was inactive. Besides, the outcome in assay [14], in assay [15] and in [16] was inactive.
On to `O=C(c1c(F)cccc1F)N1CCN(c2ncc(Br)cn2)CC1`, for which the activation in assay [1] is 158% (active); in [2] it was 86% (active); in [10], 34% (active); in assay [12], 68.5% (active). The outcome in assay [3], in assay [4], in assay [5], in assay [6], in assay [7] and in assay [8] was inactive. Besides, the outcome in [9], in assay [11], in [13], in [14], in assay [15] and in assay [16] was inactive.
Take `CC1CC(C)CN(CCCNC(=O)COc2cc(=O)n(C)c3ccccc23)C1` (stereo not given): the activation in assay [1] is 88% (active); in assay [2] it was 80% (active); in [12], 23.2% (active). Besides, the result in assay [3], in assay [4], in assay [5], in assay [6], in [7] and in assay [8] was inactive. Also, the outcome in assay [9], in assay [10], in assay [11], in assay [13], in [15] and in assay [16] was inactive. In addition, the potentiation in assay [14] is 26.9% (active).

(Values after PubChem BioAssay.)
